27 molecules from PubChem BioAssay (NCATS) can be followed below.

Experiment [1] is described as follows: Primary qHTS for inhibitors of nuclear receptor binding SET domain protein 2 (NSD2) in an RCH-ACV wild type WT cells (2C) (AID 1645877). For activity change, negative = cell killing: % is set by controls: 0 for no effect and ±100 for the full control effect. Note: nearly all actives have a fitted effect of over 70% in size. Note: potency is the fitted concentration of half-maximal effect. In general terms: In qHTS, concentration-response curves come from the screen itself.
Experiment [2] concerns the target Metallo-beta-lactamase type 2 (Klebsiella pneumoniae) (UniProt C7C422). As to the kind of experiment: qHTS to identify inhibitors of the New Delhi Metallo-beta-lactamase (NDM): assay validation screen against the NCATS LOPAC Collection (AID 1794843).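 Note: nitrocefin turnover by NDM-1 measured as 485 nm absorbance at plateau; % is set by controls: 0 for no effect and ±100 for the full control effect.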 In a few lines:
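NDM-1 at 2 nM final in 50 mM HEPES pH 7.0 with 1 uM ZnSO4 and 0.01% Tween20 was preincubated with library compounds in DMSO. Nitrocefin (50 uM stock) was then added, and absorbance at 485 nm was read at the kinetic plateau.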

The target in experiment [3] is Glutathione peroxidase 1 (Homo sapiens) (UniProt P07203). As to the kind of experiment: Primary qHTS Assay for Inhibitors of Recombinant Selenoprotein Glutathione Peroxidase 1 (GPX1) (AID 1845191). For activity, negative = inhibition: % is set by controls: 0 for no effect and ±100 for the full control effect. Note: nearly all actives have a fitted effect of over 65% in size. Note: potency is the fitted concentration of half-maximal effect. In a few lines: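 Recombinant GPX1 (10 nM final) was preincubated with compound for 30 min at room temperature, then reacted with 1 mM GSH, 0.5 mM CHP, 0.5 mM NADPH and 100 nM glutathione reductase; NADPH fluorescence (340/450 nm) was read at 0 and 15 min.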
Sequence of Glutathione peroxidase 1 (Homo sapiens) (P07203 whole entry, looked up): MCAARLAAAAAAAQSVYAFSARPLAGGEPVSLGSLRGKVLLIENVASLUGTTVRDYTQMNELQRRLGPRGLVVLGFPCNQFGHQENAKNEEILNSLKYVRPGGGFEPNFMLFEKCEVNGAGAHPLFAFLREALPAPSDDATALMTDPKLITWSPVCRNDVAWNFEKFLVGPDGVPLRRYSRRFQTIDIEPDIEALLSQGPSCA

Experiment [4] has as its target Phospholipid hydroperoxide glutathione peroxidase GPX4 (Homo sapiens) (UniProt P36969). The experiment is described as follows: Primary qHTS Assay for Inhibitors of Recombinant Selenoprotein Glutathione Peroxidase 4 (GPX4) (AID 1845192). Note: nearly all actives have a fitted effect of over 65% in size. The following applies: outcome: dose series up to 50 µM unless noted. In a few lines: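 GR-coupled readout: 100 nM GR, 1 mM GSH, 0.5 mM NADPH; NADPH fluorescence (ex 340/em 450 nm) read at t=0 and after 15 min RT. GPX4 200 nM, preincubated 30 min with compound; substrate 0.5 mM CHP.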

Experiment [5] in a line: qHTS profiling for inhibitors of Plasmodium falciparum proliferation (AID 504749).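 Note: 0% = DMSO vehicle and full inhibition = artemisinin control; nearly all actives have a fitted effect of over 60% in size.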 To be noted: P. falciparum in erythrocytes, SYBR Green DNA, 72 h. In a few lines:
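Parasite proliferation within erythrocytes, 72 h exposure. Endpoint: SYBR Green I fluorescence after overnight lysis at room temperature. Controls: 0.29 uM artemisinin, DMSO.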

Experiment [6] concerns the target Rap guanine nucleotide exchange factor 3 (Homo sapiens) (UniProt O95398). The experiment is described as follows: Confirmatory qHTS for antagonist of cAMP-regulated guanine nucleotide exchange factor 3 (EPAC1) (AID 1645880).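 Note: plate controls were DMSO only for no effect and full effect of the ATA control for full effect; nearly all actives have a fitted effect of over 55% in size.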 The essentials:
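Nucleotide exchange uses 100 nM EPAC1, 250 nM RAP1B-BODIPY-GDP and 50 uM GDP, with compounds in a concentration-titration series. After 5 min at room temperature, fluorescence (480 nm ex/540 nm em) is read every 5 min for 30 min. Data are normalized to control ATA and DMSO.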

Experiment [7] has the same target. The experiment is described as follows: Confirmatory qHTS for agonist of cAMP-regulated guanine nucleotide exchange factor 3 (EPAC1) (AID 1645881).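 Note: EPAC1 catalysed release of BODIPY-GDP from Rap1B seen as fluorescence loss; 100% = effect of cAMP agonist control; nearly all actives have a fitted effect of over 75% in size.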
Experiment [8] has as its target Rap guanine nucleotide exchange factor 4 (Homo sapiens) (UniProt Q8WZA2). The experiment is described as follows: Confirmatory qHTS for agonist of cAMP-regulated guanine nucleotide exchange factor 4 (EPAC2) (AID 1645884).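 Note: nucleotide exchange releases bodipy-GDP from Rap1 and this lowers its fluorescence; % is set by controls: 0 for no effect and ±100 for the full control effect; nearly all actives have a fitted effect of over 65% in size.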
The target is the same in experiment [9]. The experiment is described as follows: Confirmatory qHTS for antagonist of cAMP-regulated guanine nucleotide exchange factor 4 (EPAC2) (AID 1645885). Note: % is set by controls: 0 for no effect and ±100 for the full control effect; nearly all actives have a fitted effect of over 25% in size.
Where [10] appears, read: at 28.7 µM (top of the series), parasite line A.
The mark [11] stands for this setting: at 28.7 µM (top of the series), parasite line B.
[12] abbreviates: at 12.8 µM (top of the series), parasite line A.
Setting [13] is: at 12.8 µM (top of the series), parasite line B.

The structures appear in SMILES notation. Inconclusive results are not listed. Values without a mark were called inactive. Calls of active or inactive are those of the source. Calls come from the whole dose curve; as a rule, active = well fitted curve in the direction sought with a large enough effect; inconclusive = small, poorly fitted or top-dose-only effect, or another doubt; inactive = no such curve, though single readings can be large; an effect the other way counts as inactive or inconclusive.

Sequence of Phospholipid hydroperoxide glutathione peroxidase GPX4 (Homo sapiens) (P36969 whole entry, looked up): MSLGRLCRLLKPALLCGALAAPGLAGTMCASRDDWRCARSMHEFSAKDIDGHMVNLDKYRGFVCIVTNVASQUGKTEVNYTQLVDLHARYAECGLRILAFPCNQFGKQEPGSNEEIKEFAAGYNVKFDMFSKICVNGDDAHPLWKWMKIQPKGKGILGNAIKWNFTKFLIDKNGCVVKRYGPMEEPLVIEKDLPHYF
Sequence of Metallo-beta-lactamase type 2 (Klebsiella pneumoniae) (C7C422 whole entry, looked up): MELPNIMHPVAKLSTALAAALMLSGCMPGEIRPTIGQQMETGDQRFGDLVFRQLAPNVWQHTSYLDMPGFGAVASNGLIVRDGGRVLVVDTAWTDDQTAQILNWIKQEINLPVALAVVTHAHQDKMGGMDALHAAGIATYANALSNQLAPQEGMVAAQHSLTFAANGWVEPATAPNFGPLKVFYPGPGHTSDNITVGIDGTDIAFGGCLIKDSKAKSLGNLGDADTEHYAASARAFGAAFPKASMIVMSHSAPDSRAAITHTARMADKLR
Sequence of Rap guanine nucleotide exchange factor 4 (Homo sapiens) (Q8WZA2 whole entry, looked up): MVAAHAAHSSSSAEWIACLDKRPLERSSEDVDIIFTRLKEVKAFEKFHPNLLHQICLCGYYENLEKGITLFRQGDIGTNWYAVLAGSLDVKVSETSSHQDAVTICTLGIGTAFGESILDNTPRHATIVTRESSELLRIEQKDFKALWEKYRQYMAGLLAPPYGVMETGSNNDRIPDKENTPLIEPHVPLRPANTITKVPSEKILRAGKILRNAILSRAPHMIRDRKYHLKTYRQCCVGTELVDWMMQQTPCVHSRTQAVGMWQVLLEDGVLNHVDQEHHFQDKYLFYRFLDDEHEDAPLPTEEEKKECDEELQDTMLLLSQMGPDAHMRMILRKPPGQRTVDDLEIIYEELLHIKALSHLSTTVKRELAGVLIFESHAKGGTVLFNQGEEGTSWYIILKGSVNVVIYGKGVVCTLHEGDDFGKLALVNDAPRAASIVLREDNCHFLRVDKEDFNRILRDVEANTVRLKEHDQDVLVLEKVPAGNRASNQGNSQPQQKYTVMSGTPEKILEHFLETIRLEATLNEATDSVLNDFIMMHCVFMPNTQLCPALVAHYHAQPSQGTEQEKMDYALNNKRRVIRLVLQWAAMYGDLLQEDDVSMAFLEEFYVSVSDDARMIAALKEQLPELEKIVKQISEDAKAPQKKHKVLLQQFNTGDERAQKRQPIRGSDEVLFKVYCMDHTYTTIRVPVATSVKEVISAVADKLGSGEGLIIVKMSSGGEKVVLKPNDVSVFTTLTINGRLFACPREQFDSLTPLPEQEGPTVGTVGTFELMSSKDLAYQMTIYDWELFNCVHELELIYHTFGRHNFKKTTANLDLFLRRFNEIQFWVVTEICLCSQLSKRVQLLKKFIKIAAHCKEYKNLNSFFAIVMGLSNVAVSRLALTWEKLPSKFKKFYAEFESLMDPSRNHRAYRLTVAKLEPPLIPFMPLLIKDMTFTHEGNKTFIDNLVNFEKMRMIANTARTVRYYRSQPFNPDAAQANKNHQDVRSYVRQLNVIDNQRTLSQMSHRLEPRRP
Sequence of Rap guanine nucleotide exchange factor 3 (Homo sapiens) (O95398 whole entry, looked up): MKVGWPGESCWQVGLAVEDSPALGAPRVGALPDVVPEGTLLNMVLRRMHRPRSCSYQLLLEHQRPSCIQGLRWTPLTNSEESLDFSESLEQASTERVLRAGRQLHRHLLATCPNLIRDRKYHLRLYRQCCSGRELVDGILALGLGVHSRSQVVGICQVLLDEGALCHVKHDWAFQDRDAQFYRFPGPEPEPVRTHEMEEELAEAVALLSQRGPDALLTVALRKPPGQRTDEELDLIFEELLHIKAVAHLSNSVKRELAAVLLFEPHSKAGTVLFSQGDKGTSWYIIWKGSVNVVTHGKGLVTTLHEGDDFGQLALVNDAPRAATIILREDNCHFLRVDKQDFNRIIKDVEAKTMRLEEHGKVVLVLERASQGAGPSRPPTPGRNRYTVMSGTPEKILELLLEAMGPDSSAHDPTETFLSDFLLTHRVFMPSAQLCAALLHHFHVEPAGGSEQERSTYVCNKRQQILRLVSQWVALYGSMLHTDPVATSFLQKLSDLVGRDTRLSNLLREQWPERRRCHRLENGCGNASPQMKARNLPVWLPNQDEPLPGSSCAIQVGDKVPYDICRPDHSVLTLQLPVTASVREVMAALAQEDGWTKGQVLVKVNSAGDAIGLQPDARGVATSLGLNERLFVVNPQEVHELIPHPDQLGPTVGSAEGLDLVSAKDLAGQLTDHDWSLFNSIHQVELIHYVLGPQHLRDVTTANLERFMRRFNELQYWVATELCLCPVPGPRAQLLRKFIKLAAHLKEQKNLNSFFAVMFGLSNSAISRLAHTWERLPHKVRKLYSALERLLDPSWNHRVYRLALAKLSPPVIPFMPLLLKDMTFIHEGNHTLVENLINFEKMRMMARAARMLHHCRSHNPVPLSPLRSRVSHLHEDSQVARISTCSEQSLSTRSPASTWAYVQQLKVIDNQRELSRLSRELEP

With `CSc1ccc(C(=O)c2[nH]c(=O)[nH]c2C)cc1`, the Potency result in experiment [1], in experiment [2] and in [3] was “inactive” in each case. In [4], the outcome was inactive. Besides, the figures for the activity, negative = inhibition in [5] (setting [10]) and in experiment [5] (setting [11]) were 9.87% and 9.86%, respectively.

For the molecule `CC(=O)[C@@]1(O)CC[C@H]2[C@@H]3CCC4=CC(=O)CC[C@]4(C)[C@H]3CC[C@@]21C`, the Potency entry in experiment [1], in experiment [2] and in [3] was “inactive” each time. Further, the result in [4] was inactive. Moreover, the activity, negative = inhibition in [5] (setting [10]) is -9.44%; in experiment [5] (setting [11]) it was 1.51%.

In the case of `CCO/C([O-])=N/c1c[n+](N2CCOCC2)no1`, the Potency entry in experiment [1], in [2] and in experiment [3] was “inactive” throughout. For the same molecule, the outcome in experiment [4] was inactive. For the same molecule, the results for the activity, negative = inhibition in [5] (setting [12]) and in experiment [5] (setting [13]) were 2.13% and 0.211%, respectively.

`CC(=O)OCC1=C(C(=O)O)N2C(=O)[C@@H](NC(=O)Cc3cccs3)[C@H]2SC1`: the Potency entry in experiment [1] and in experiment [2] was “inactive” each time. Also, the Potency in experiment [3] is 10.1 µM (active). In addition, the activity, negative = inhibition is 5.33% in experiment [5] (setting [10]) and 13.1% in experiment [5] (setting [11]).

As to `NS(=O)(=O)c1cc2c(cc1Cl)NC(C1CC3C=CC1C3)NS2(=O)=O` (stereo unspecified), the Potency result in experiment [1], in [2] and in [3] was “inactive” throughout. In addition, the outcome in experiment [4] was inactive. Besides, the activity, negative = inhibition was 2.38% in experiment [5] (setting [10]) and -3.16% in experiment [5] (setting [11]).

On to `CC(C)NNC(=O)c1ccncc1`, for which the Potency result in [1], in [2] and in [3] was “inactive” each time. Further, the activity, negative = inhibition in experiment [5] (setting [10]) was -11.8%.

As to `CC(=O)Oc1cc(C(C)C)c(OCCN(C)C)cc1C`, the Potency result in experiment [1], in [2] and in experiment [3] was “inactive” in each case. Besides, the outcome in [4] was inactive. Besides, the activity, negative = inhibition in [5] (setting [12]) was 4.04%; in experiment [5] (setting [13]) it was -3.15%.

Turning to `Cc1scc2c1N(C(=O)CN1CCN(C)CC1)c1ccccc1NC2=O`, the Potency entry in experiment [1], in experiment [2] and in experiment [3] was “inactive” throughout. Further, the result in experiment [4] was inactive. The activity, negative = inhibition in experiment [5] (setting [10]) was 0.0421%; in [5] (setting [11]), 4.05%.

Take `CN(C)C/C=C(/c1ccc(Br)cc1)c1cccnc1`: the Potency result in [1], in experiment [2] and in [3] was “inactive” in each case. For the same molecule, the activity, negative = inhibition in [5] (setting [10]) was -2.53%.

Consider `CCN(CC)CCNC(=O)c1cc(S(C)(=O)=O)ccc1OC`, for which the Potency entry in experiment [1], in experiment [2] and in [3] was “inactive” throughout. Moreover, in [4], the outcome was inactive. The activity, negative = inhibition in experiment [5] (setting [12]) is 11.8%; in [5] (setting [13]) it was 10.3%.

As for `CC(C(=O)O)c1ccc(CC2CCCC2=O)cc1` (stereo unspecified), the Potency result in experiment [1], in [2] and in experiment [3] was “inactive” throughout. In addition, the result in [4] was inactive. Moreover, the activity, negative = inhibition in [5] (setting [10]) is 0.257%; in [5] (setting [11]) it was 5.29%.

As to `O=c1[nH]c(=O)n([C@H]2C[C@H](O)[C@@H](CO)O2)cc1Br`, the Potency in experiment [1] is 0.75 µM (active). Moreover, the Potency entry in experiment [2] and in experiment [3] was “inactive” in each case. For the same molecule, the outcome in experiment [4] was inactive. Moreover, the activity, negative = inhibition in experiment [5] (setting [10]) was -7.76%; in [5] (setting [11]) it was -6.27%.

For the molecule `CCCCNC(=O)NS(=O)(=O)c1ccc(C)cc1`, the Potency entry in [1], in experiment [2] and in [3] was “inactive” in each case. The result in experiment [4] was inactive. In addition, the activity, negative = inhibition in experiment [5] (setting [10]) was 1.62%; in experiment [5] (setting [11]), 0.192%.

Consider `CN(C)C(=O)Oc1cccc([N+](C)(C)C)c1`, for which the Potency result in experiment [1], in [2] and in experiment [3] was “inactive” each time. Besides, the outcome in experiment [4] was inactive. For the same molecule, the activity, negative = inhibition in experiment [5] (setting [10]) is 4.77%; in [5] (setting [11]) it was -6.35%.

For the molecule `Cc1ccc(S(=O)(=O)NC(=O)NN2CCCCCC2)cc1`, the Potency result in experiment [1], in experiment [2] and in [3] was “inactive” throughout. The figures for the activity, negative = inhibition in experiment [5] (setting [10]) and in [5] (setting [11]) were -5.36% and 12.1%, respectively.

As for `Nc1ncn([C@@H]2O[C@H](CO)[C@@H](O)[C@H]2O)c(=O)n1`, the Potency in experiment [1] is 9.34 µM (active). Besides, the Potency entry in experiment [2] and in experiment [3] was “inactive” throughout. For the same molecule, the outcome in [4] was inactive. Further, the activity, negative = inhibition in [5] (setting [10]) is -1.52%; in experiment [5] (setting [11]), 6.7%.

As for `c1cnc(N2CCN(Cc3ccc4c(c3)OCO4)CC2)nc1`, the Potency result in experiment [1], in [2] and in experiment [3] was “inactive” throughout. In addition, in [4], the outcome was inactive. The activity, negative = inhibition is 13.8% in experiment [5] (setting [10]) and 17.3% in experiment [5] (setting [11]).

With `CC[N+](C)(C)c1cccc(O)c1`, the Potency entry in experiment [1], in experiment [2] and in [3] was “inactive” in each case. Moreover, the outcome in experiment [4] was inactive. The activity, negative = inhibition in [5] (setting [12]) was 14.2%; in experiment [5] (setting [13]) it was 8.4%.

Regarding `NC(Cc1ccc(Cl)cc1)C(=O)O` (stereo unspecified), the activity change, negative = cell killing in experiment [1] is 2.13% [at 0.588 µM]. Also, in experiment [2], the Potency result is “inactive”. Further, in experiment [4], the result was inactive. In addition, the values for the activity, negative = inhibition in experiment [5] (setting [10]) and in experiment [5] (setting [11]) were 17.3% and 7.34%, respectively.

As to `Cc1cccc(C)c1NC(=O)C(C)N` (stereo unspecified), the call in experiment [6] and in [4] was inactive. In addition, the Potency entry in experiment [7], in [8], in experiment [9], in experiment [2] and in experiment [3] was “inactive” in each case.

`NC(=O)N1c2ccccc2C=Cc2ccccc21`: the Potency result in experiment [1] and in [2] was “inactive” each time. The outcome in [4] was inactive. The activity, negative = inhibition in experiment [5] (setting [10]) is -22.9%; in experiment [5] (setting [11]), -3.8%.

On to `CN(C)CCN(Cc1cccs1)c1ccccn1`, for which the Potency entry in experiment [1], in experiment [2] and in experiment [3] was “inactive” each time. For the same molecule, the activity, negative = inhibition in experiment [5] (setting [10]) is 5.46%; in experiment [5] (setting [11]) it was 6.28%.

In the case of `CC(C)(Oc1ccc(CCNC(=O)c2ccc(Cl)cc2)cc1)C(=O)O`, the Potency result in experiment [1] and in experiment [2] was “inactive” each time. In addition, the outcome in experiment [4] was inactive. Also, the activity, negative = inhibition in experiment [5] (setting [12]) is -1.93%; in experiment [5] (setting [13]), -2.04%.

`CCCCCN(CCCCC)C(=O)C(CCC(=O)O)NC(=O)c1ccc(Cl)c(Cl)c1` (stereo unspecified): the Potency result in experiment [1] and in experiment [2] was “inactive” in each case. Besides, the activity, negative = inhibition in experiment [5] (setting [10]) is 16.8%; in [5] (setting [11]), 7.13%.

Take `C#CCN(C)CCCOc1ccc(Cl)cc1Cl`: the Potency result in experiment [1] and in experiment [2] was “inactive” each time. Besides, in [4], the result was inactive. For the same molecule, the activity, negative = inhibition in experiment [5] (setting [10]) is 6.5%; in [5] (setting [11]), 12.2%.

For `CNC1(C)C2CCC(C2)C1(C)C` (stereo unspecified), the Potency entry in experiment [1] and in experiment [2] was “inactive” throughout. Besides, the outcome in experiment [4] was inactive. Besides, the activity, negative = inhibition is 6.34% in experiment [5] (setting [10]) and 5.34% in experiment [5] (setting [11]).

With `C(=C\c1ccccc1)/CN1CCN(C(c2ccccc2)c2ccccc2)CC1`, the Potency entry in experiment [1] and in experiment [2] was “inactive” throughout. In addition, the outcome in experiment [4] was inactive.
